Measured values published in PubChem BioAssay (Tox21).
Several values for one entry are separate records, joined by “and”; a condition that tells them apart may be missing. Identical values can stand only once. Inconclusive results are not listed. Where a structure was tested more than once in an assay, its records may differ in their call. Activity calls are given as the source filed them. Unless noted, the call rests on the fitted dose curve.

Experiments:
[1] = Nuclear factor erythroid 2-related factor 2/antioxidant responsive element (Nrf2/ARE) small molecule agonists: qHTS cell viability counter screen in human keratinocytes (AID 1919968; active means well fitted curve in the direction sought with a large enough effect in the repeat runs; an effect the other way counts as inactive or inconclusive; further: nearly all actives have a fitted effect of over 55% in size; further: potency means the concentration at half of the fitted maximal effect); settings: KeratinoSens HaCaT ARE cells viability, CellTiter-Fluor, 24 h; series mostly up to 92.4 µM
Method in brief: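 KeratinoSens cells (HaCaT keratinocytes stably carrying an ARE-luciferase reporter) were seeded at 1,500 cells/well and rested 5 h at 37 C/5% CO2. They were then exposed to compounds in DMSO for 23 h. Viability was read by CellTiter-Fluor fluorescence after 1 h.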

[2] = Nuclear factor erythroid 2-related factor 2/antioxidant responsive element (Nrf2/ARE) small molecule agonists: luciferase reporter gene qHTS assay in human keratinocytes (AID 1919969); settings: KeratinoSens HaCaT ARE-luciferase, luminescence, 24 h; series mostly up to 92.4 µM; further: nearly all actives have a fitted effect of over 35% in size; further: potency means the concentration at half of the fitted maximal effect
[3] = molecular target: Gonadotropin-releasing hormone receptor (Homo sapiens) (UniProt P30968); experiment: Human gonadotropin-releasing hormone receptor (GnRHR) small molecule agonists, calcium flux assay in GnRHR-HEK293 cells (AID 1920063); settings: calcium flux fluorescence, agonist mode; series mostly up to 57.6 µM; further: nearly all actives have a fitted effect of over 35% in size
Gonadotropin-releasing hormone receptor (Homo sapiens), sequence (P30968 whole entry, looked up): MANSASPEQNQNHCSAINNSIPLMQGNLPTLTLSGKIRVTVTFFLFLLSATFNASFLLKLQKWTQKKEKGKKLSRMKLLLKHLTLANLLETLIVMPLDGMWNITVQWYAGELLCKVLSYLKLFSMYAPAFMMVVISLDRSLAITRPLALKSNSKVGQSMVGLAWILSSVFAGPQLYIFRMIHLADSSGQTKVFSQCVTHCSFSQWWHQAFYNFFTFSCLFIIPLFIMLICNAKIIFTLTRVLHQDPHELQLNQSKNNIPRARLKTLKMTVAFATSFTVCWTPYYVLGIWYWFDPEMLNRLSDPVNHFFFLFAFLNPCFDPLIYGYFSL
Method in brief: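 HEK293 cells stably expressing human GnRHR were plated 18 h at 37 °C, loaded with calcium dye 1 h at 37 °C, then given compound in agonist mode; fluorescence (Ex/Em 480/540) read kinetically for 3 min at 1 s intervals.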

[4] = molecular target: KiSS-1 receptor (Homo sapiens) (UniProt Q969F8); experiment: Human kisspeptin (KISS1R) small molecule agonists, calcium flux assay in KISS1R-HEK293 cells (AID 1920064; active means well fitted curve in the direction sought with a large enough effect in the repeat runs; an effect the other way counts as inactive or inconclusive); settings: KISS1R-HEK293, calcium flux fluorescence, agonist; series mostly up to 76.8 µM
KiSS-1 receptor (Homo sapiens), sequence (Q969F8 whole entry, looked up): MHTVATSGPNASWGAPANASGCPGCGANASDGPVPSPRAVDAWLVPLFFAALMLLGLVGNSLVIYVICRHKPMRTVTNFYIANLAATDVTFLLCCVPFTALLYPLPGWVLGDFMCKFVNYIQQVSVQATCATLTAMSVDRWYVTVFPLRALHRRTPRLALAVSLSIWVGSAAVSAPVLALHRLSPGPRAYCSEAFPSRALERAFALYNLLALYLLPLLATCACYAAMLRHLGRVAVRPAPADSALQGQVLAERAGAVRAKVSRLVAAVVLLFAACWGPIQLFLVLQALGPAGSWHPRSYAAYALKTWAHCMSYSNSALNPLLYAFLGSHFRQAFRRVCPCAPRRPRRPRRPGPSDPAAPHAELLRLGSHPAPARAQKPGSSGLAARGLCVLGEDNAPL
Method in brief: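 HEK293 cells stably expressing human KISS1R were plated 18 h at 37 °C, loaded with calcium dye for 1 h at 37 °C, then given compound by pin tool. Fluorescence (Ex/Em 480/540) was read kinetically for 3 min.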

[5] = G protein-coupled receptor (GPCR) small molecule agonists, calcium flux assay: HEK293 wild type cell line counter screen (AID 1920065); settings: HEK293 WT calcium flux, fluorescence, agonist mode; series mostly up to 57.6 µM
Method in brief: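 Cells were plated and cultured 18 h at 37 C/5% CO2, then loaded with calcium dye for 1 h at 37 C. Compounds in DMSO were pin-transferred in agonist mode, and fluorescence (Ex/Em 480/540) was read kinetically for 3 min at 1 s intervals.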

[6] = p53 small molecule agonists, cell-based qHTS assay with human liver microsomes (AID 1963577); settings: HCT-116 p53RE-bla with human liver microsomes, ratio, 16 h; series mostly up to 66 µM;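 further: p53 response element beta-lactamase reporter cells with liver microsomes plus NADPH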
Method in brief: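 Metabolically competent format: test substances, human liver microsomes and NADPH (both 0.5 mg/mL final) incubated with p53RE-bla cells 16 h at 37 C. Beta-lactamase reporter signal then quantified by fluorescence.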

[7] = p53 small molecule agonists, cell-based qHTS assay with rat liver microsomes (AID 1963578); settings: HCT-116 p53RE-bla, beta-lactamase ratio, 16 h; series mostly up to 66 µM
Method in brief: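 Each plate received p53RE-bla cells, then compound, then rat liver microsomes and NADPH (both 0.5 mg/mL final). Plates were held 16 h at 37 C, and beta-lactamase activity was detected with LiveBLAzer over 2 h.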

[8] = p53 small molecule agonists, cell-based qHTS assay with human liver microsomes: qHTS cell viability counter screen (AID 1963579); settings: p53RE-bla HCT-116 viability, ATP luminescence, 16 h, HLM; series mostly up to 66 µM; further: nearly all actives have a fitted effect of over 45% in size
Method in brief: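 Tox21 library compounds, delivered from DMSO stocks, were tested on p53RE-bla cells together with 0.5 mg/mL human liver microsomes and 0.5 mg/mL NADPH (final) over 16 h at 37 C; CellTiter-Glo luminescence served as the cytotoxicity measure.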

[9] = p53 small molecule agonists, cell-based qHTS assay with rat liver microsomes: qHTS cell viability counter screen (AID 1963580); settings: p53RE-bla HCT-116 + rat microsomes, ATP viability, 16 h; series mostly up to 66 µM; further: nearly all actives have a fitted effect of over 45% in size
Method in brief: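 HCT-116 p53RE-bla, 4,000 cells/well, 5 h pre-incubation; cpd + rat liver microsomes 0.5 mg/mL + NADPH 0.5 mg/mL (final); 16 h, 37 C; CellTiter-Glo, 30 min RT; luminescence.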

[10] = p53 small molecule agonists, cell-based qHTS assay: qHTS cell viability counter screen (AID 1963581); settings: p53RE-bla HCT-116 viability, ATP luminescence, 16 h; series mostly up to 66 µM; further: nearly all actives have a fitted effect of over 45% in size
Method in brief: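 p53RE-bla HCT-116 cells were exposed to compounds for 16 h at 37 C; after the beta-lactamase FRET read in the same wells, CellTiter-Glo was added and luminescence (intracellular ATP) read after 30 min at room temperature.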

[11] = molecular target: 5-hydroxytryptamine receptor 2A (Homo sapiens) (UniProt P28223); experiment: 5-hydroxytryptamine receptor 2A (HTR2A) small molecule antagonists, cell-based qHTS assay (AID 1963586); settings: HTR2A-CHO cells, DOI-induced calcium flux, fluorescence; series mostly up to 61.5 µM; further: nearly all actives have a fitted effect of over 45% in size
5-hydroxytryptamine receptor 2A (Homo sapiens), sequence (P28223 whole entry, looked up): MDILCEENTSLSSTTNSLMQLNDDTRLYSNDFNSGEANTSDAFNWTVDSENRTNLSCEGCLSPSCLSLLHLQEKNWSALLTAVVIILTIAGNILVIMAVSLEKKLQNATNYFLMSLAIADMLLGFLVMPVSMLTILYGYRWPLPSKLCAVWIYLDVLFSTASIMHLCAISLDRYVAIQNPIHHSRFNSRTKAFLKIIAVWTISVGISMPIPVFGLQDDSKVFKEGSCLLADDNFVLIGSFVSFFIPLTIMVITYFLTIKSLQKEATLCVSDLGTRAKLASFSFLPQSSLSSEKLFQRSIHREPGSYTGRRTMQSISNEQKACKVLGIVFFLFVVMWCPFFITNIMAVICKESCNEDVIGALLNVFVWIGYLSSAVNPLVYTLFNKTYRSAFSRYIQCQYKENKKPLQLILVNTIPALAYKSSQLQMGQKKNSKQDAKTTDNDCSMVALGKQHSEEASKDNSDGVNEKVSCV
Method in brief: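 Antagonist-mode intracellular calcium assay: DOI (4 nM) added after 5 min compound pre-incubation at room temperature to dye-loaded HTR2A-CHO cells. Fluorescence followed for 3 min, sampled every second.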

[12] = molecular target: 5-hydroxytryptamine receptor 2A (Homo sapiens) (UniProt P28223); experiment: 5-hydroxytryptamine receptor 2A (HTR2A) small molecule agonists, cell-based qHTS assay (AID 1963587); settings: HTR2A-CHO cells, calcium flux fluorescence, agonist mode; series mostly up to 76.8 µM; further: nearly all actives have a fitted effect of over 30% in size
Method in brief: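 Kinetic calcium-flux fluorescence (2 min, 1 sec intervals) after compound addition in agonist mode. HTR2A-CHO cells were cultured 18 h, then dye-loaded 1 h at 37 C.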

[13] = molecular target: Muscarinic acetylcholine receptor M1 (Homo sapiens) (UniProt P11229); experiment: Cholinergic receptor muscarinic 1 (CHRM1) small molecule antagonists, cell-based qHTS assay (AID 1963588); settings: CHRM1-CHO antagonist mode, calcium flux fluorescence; series mostly up to 61.5 µM; further: nearly all actives have a fitted effect of over 40% in size; further: potency means the concentration at half of the fitted maximal effect
Muscarinic acetylcholine receptor M1 (Homo sapiens), sequence (P11229 whole entry, looked up): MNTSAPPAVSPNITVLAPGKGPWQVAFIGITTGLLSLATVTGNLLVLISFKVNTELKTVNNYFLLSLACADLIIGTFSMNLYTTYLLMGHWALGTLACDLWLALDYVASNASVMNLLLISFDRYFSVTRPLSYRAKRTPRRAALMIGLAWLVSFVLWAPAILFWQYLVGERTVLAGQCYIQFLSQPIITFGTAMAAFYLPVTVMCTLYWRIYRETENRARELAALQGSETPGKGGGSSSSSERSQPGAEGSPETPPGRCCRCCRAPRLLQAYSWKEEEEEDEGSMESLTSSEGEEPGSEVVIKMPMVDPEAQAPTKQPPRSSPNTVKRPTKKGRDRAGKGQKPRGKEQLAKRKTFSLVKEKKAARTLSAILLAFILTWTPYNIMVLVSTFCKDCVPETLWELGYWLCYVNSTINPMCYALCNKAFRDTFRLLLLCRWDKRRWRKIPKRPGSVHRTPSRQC
Method in brief: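 CHRM1-CHO calcium-flux assay, antagonist mode. Cells were seeded 18 h, dye-loaded 1 h at 37 C and given compound for 5 min at RT, then acetylcholine was added at 50nM. FDSS fluorescence was read 3 min; 15 concentrations, three runs.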

[14] = molecular target: Muscarinic acetylcholine receptor M1 (Homo sapiens) (UniProt P11229); experiment: Cholinergic receptor muscarinic 1 (CHRM1) small molecule agonists, cell-based qHTS assay (AID 1963589); settings: CHRM1-CHO cells, agonist mode, calcium flux fluorescence; series mostly up to 76.8 µM; further: nearly all actives have a fitted effect of over 35% in size
Method in brief: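 CHO cells stably expressing human CHRM1, seeded 18 h at 37 C/5% CO2, dye-loaded 1 h at 37 C, then given compound in agonist mode; intracellular calcium fluorescence read kinetically at 1 s intervals. Fifteen concentrations, three independent runs.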

[15] = cAMP Responsive Elements (CRE) small molecule agonists, cell-based qHTS assay (AID 1963590); settings: CRE-bla HEK293T, beta-lactamase FRET ratio, 3 h; series mostly up to 92.4 µM
Method in brief: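 CRE-bla HEK 293T cells in DMEM with 10% dialyzed FBS, NEAA, pyruvate and 25 mM HEPES were plated 18 h at 37 C/5% CO2, then exposed to compounds in DMSO for 3 h before LiveBLAzer B/G FRET substrate addition.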

[16] = cAMP Responsive Elements (CRE) small molecule antagonists, cell-based qHTS assay (AID 1963591; active means well fitted inhibition curve with a large enough effect in the signal ratio in the repeat runs, not every such curve was filed as active; the % refers to the signal ratio); settings: CRE-bla HEK293T, beta-lactamase FRET ratio; series mostly up to 92.4 µM
Method in brief: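 CRE-bla HEK293T cells were plated 18 h at 37 °C/5% CO2, pinned with compound in DMSO, then stimulated with NKH477 at 0.25 uM final for 3 h. LiveBLAzer B/G FRET substrate was added and plates incubated 2 h at room temperature.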

[17] = molecular target: Beta-2 adrenergic receptor (Homo sapiens) (UniProt P07550); experiment: Adrenergic beta2 receptor (ADRB2) small molecule antagonists, cell-based qHTS assay (AID 1963592); settings: CHO-ADRB2 cells, isoproterenol-stimulated cAMP HTRF ratio, 0.5 h; series mostly up to 92.4 µM; further: nearly all actives have a fitted effect of over 50% in size
Beta-2 adrenergic receptor (Homo sapiens), sequence (P07550 whole entry, looked up): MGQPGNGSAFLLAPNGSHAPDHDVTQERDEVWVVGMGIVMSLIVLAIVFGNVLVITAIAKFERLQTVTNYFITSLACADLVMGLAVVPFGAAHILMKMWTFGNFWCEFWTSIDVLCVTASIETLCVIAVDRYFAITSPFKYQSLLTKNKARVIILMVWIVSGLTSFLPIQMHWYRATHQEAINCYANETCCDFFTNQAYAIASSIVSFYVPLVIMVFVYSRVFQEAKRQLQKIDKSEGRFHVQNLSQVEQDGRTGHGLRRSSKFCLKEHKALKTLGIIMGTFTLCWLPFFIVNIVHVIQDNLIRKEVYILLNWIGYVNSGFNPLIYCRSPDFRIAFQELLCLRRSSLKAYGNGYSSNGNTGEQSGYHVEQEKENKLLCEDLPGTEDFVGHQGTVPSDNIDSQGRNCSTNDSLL
Method in brief: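 Cells (CHO, stable ADRB2 overexpression) incubated 18-20hr at 37C; compounds added from DMSO; agonist mix (1nM isoproterenol, 100uM IBMX, 25uM Ro-20-1724) added; 0.5hr RT; d2-cAMP and anti-cAMP-cryptate added; 1hr RT; 665/615 nm read.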

[18] = molecular target: D(2) dopamine receptor (Homo sapiens) (UniProt P14416); experiment: Dopamine D2 receptor (DRD2) small molecule agonists, cell-based qHTS assay (AID 1963594); settings: HEK293-DRD2 cAMP HTRF, agonist mode, 30 min; series mostly up to 92.4 µM; further: nearly all actives have a fitted effect of over 35% in size
D(2) dopamine receptor (Homo sapiens), sequence (P14416 whole entry, looked up): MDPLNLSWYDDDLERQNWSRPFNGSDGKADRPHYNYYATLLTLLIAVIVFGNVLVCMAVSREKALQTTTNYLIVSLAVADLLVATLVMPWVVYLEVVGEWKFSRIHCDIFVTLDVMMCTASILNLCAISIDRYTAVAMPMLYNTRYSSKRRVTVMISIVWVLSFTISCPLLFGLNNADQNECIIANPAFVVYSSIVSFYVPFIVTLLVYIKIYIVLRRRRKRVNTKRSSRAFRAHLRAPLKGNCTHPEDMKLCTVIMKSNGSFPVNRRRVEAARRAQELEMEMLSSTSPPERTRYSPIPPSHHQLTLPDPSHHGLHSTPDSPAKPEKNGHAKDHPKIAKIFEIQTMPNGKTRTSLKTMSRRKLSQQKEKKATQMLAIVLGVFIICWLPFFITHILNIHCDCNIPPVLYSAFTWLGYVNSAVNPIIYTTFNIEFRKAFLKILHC
Method in brief: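 cAMP accumulation in DRD2-HEK293 cells measured by HTRF after 1 h detection; compounds added 10 min before NKH477 (200nM […]) forskolin-analogue stimulation, 30 min at room temperature, with Ro20-1724 present at 0.1 mM final.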

[19] = molecular target: D(2) dopamine receptor (Homo sapiens) (UniProt P14416); experiment: Dopamine D2 receptor (DRD2) small molecule antagonists, cell-based qHTS assay (AID 1963595; active means well fitted inhibition curve with a large enough effect in the signal ratio in the repeat runs, with a control signal flat; the % refers to the signal ratio; further: potency means the concentration at half of the fitted maximal effect); settings: HEK293-DRD2 cAMP HTRF antagonist mode; series mostly up to 92.4 µM
Method in brief: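 Human DRD2 antagonist qHTS measuring cAMP by HTRF. The cells are exposed to compound for 10 min, then to NKH477 (200 nM) and quinpirole (12 nM) for 30 min at RT, with Ro20-1724 (0.1 mM) present throughout.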

[20] = p53 small molecule agonists, cell-based qHTS assay (AID 1963582; active means well fitted activation curve with a large enough effect in the signal ratio in the repeat runs, not every such curve was filed as active; the % refers to the signal ratio); settings: HCT-116 p53RE-bla reporter, beta-lactamase FRET ratio, 16 h; series mostly up to 66 µM
Method in brief: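 p53RE-bla beta-lactamase reporter cells rested 5 h at 37 C/5% CO2, then received compounds in DMSO by pin transfer and were incubated 16 h at 37 C. LiveBLAzer B/G FRET substrate was loaded for 2 h at room temperature before fluorescence reading.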

Measured: Potency

Cc1ccc(N)cc1C
active: [2] 9.77 µM
inactive: [1] | [3] | [4] | [5] | [6] | [7] | [8] | [9] | [10] | [11] | [12] | [13] | [14] | [15] | [16] | [17] | [18] | [19]

O=[N+]([O-])CCO
inactive: [1] | [2] | [3] | [4] | [5] | [6] | [7] | [8] | [9] | [10] | [11] | [12] | [13] | [14] | [15] | [16] | [17] | [18] | [19]

Cn1c(-c2ccccc2)cc(-c2ccccc2)[n+]1C
6.66 µM (active) and inactive: [13]
inactive: [1] | [2] | [3] | [4] | [5] | [6] | [7] | [8] | [9] | [10] | [11] | [12] | [14] | [16] | [17] | [18] | [19]

O=C(O)CC(O)(CC(=O)O)C(=O)O
inactive: [1] | [2] | [3] | [4] | [5] | [6] | [7] | [8] | [9] | [10] | [20] | [16] | [17] | [18] | [19]

CCOc1cc(C=O)ccc1O
inactive: [1] | [2] | [3] | [4] | [5] | [6] | [7] | [8] | [9] | [10] | [20] | [13] | [15] | [16] | [17] | [18] | [19]

C[C@]12CCC(=O)C=C1CC[C@@H]1[C@@H]2CC[C@@]2(C)[C@H]1CC[C@]2(C)O
inactive: [1] | [2] | [3] | [4] | [5] | [6] | [7] | [8] | [9] | [10] | [20] | [15] | [17] | [18] | [19]

CCCCCCCCCCCCCl
inactive: [1] | [2] | [3] | [4] | [5] | [6] | [7] | [8] | [9] | [10] | [11] | [12] | [13] | [14] | [15] | [16] | [17] | [18] | [19]

O=C(O)C(Cl)(Cl)Cl
inactive: [1] | [2] | [3] | [4] | [5] | [6] | [7] | [8] | [9] | [10] | [20] | [15] | [16] | [17] | [18] | [19]

O=C(O)CCCc1ccc(N(CCCl)CCCl)cc1
inactive: [1] | [2] | [3] | [4] | [5] | [6] | [7] | [8] | [9] | [10] | [20] | [16] | [17] | [18] | [19]

Cc1ccc(N=CN(C)C=Nc2ccc(C)cc2C)c(C)c1
inactive: [2] | [3] | [4] | [5] | [6] | [7] | [8] | [9] | [10] | [20] | [15] | [16] | [17] | [18] | [19]
61.4 µM (active) and inactive: [1]

C#CCOS(=O)OC1CCCCC1Oc1ccc(C(C)(C)C)cc1 (configuration not stated)
inactive and 54.5 µM (active): [19]
68.7 µM (active) and inactive: [1]
inactive: [3] | [4] | [5] | [6] | [7] | [8] | [9] | [10] | [11] | [12] | [13] | [14] | [17] | [18]
active: [2] 19.4 µM and 19.3 µM

CCCC[n+]1cccc(C)c1
inactive: [1] | [2] | [3] | [4] | [5] | [6] | [7] | [8] | [9] | [10] | [11] | [12] | [13] | [14] | [15] | [16] | [18] | [19]

CC(C)C(=O)OCC(C)(C)C(OC(=O)C(C)C)C(C)C (configuration not stated)
inactive: [1] | [2] | [3] | [4] | [5] | [6] | [7] | [8] | [9] | [10] | [20] | [12] | [13] | [14] | [16] | [17] | [18] | [19]
